In the supplement of paper PMC6555819:

How the values were obtained:
Test in all cases: PBM binding z-score (relative to random genomic background probes); higher = stronger binding; sequences stand for … in GC…GCGATTGACAGCGTAGAATGAAGG
[1] = tested on: FXR:RXRa (NR concentration 270 nM, RXRa partner concentration 90 nM)
Outline: (§1)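 Each nuclear receptor dimer, without ligand, was incubated for 1 h on custom Agilent 4×180K protein-binding microarrays. Binding was detected with antibodies against each partner (one per run), and scanned fluorescence was regression-normalized. The binding z-scores are referenced to random human genomic background probes.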

[2] = tested on: LXRa:RXRa (NR concentration 270 nM, RXRa partner concentration 90 nM)
Outline: as §1

[3] = tested on: LXRa homodimer (NR concentration 270 nM)
Outline: as §1

[4] = tested on: LXRb:RXRa (NR concentration 270 nM, RXRa partner concentration 90 nM)
Outline: as §1

[5] = tested on: LXRb homodimer (NR concentration 270 nM)
Outline: as §1

[6] = tested on: PPARa:RXRa (NR concentration 270 nM, RXRa partner concentration 90 nM)
Outline: as §1

[7] = tested on: PPARg:RXRa (NR concentration 180 nM, RXRa partner concentration 90 nM)
Outline: as §1

[8] = tested on: PPARg:RXRa 270nM:90nM, anti-RXR (NR concentration 270 nM, RXRa partner concentration 90 nM)
Outline: as §1

[9] = tested on: PPARg:RXRa 30nM:10nM, anti-RXR (NR concentration 30 nM, RXRa partner concentration 10 nM)
Outline: as §1

[10] = tested on: PPARg:RXRa 90nM:30nM, anti-RXR (NR concentration 90 nM, RXRa partner concentration 30 nM)
Outline: as §1

[11] = tested on: PPARg:RXRa DBDmut IVT, anti-RXR (DBD mutation: RXRa K156A/R161A, NR concentration 270 nM, RXRa partner concentration 90 nM)
Outline: as §1

[12] = tested on: PPARg:RXRa IVT, anti-PPARg (NR concentration 270 nM, RXRa partner concentration 90 nM)
Outline: as §1

[13] = tested on: PPARg DBDmut:RXRa IVT, anti-PPARg (DBD mutation: PPARg1 K132A/R137A, NR concentration 270 nM, RXRa partner concentration 90 nM)
Outline: as §1

[14] = tested on: PPARg DBDmut IVT, anti-PPARg (DBD mutation: PPARg1 K132A/R137A, NR concentration 270 nM)
Outline: as §1

[15] = tested on: PPARg homodimer (NR concentration 180 nM)
Outline: as §1

[16] = tested on: PXR:RXRa (NR concentration 270 nM, RXRa partner concentration 90 nM)
Outline: as §1

[17] = tested on: PXR homodimer (NR concentration 270 nM)
Outline: as §1

[18] = tested on: RARa:RXR (NR concentration 270 nM, RXRa partner concentration 90 nM)
Outline: as §1

[19] = tested on: RARa homodimer (NR concentration 270 nM)
Outline: as §1

[20] = tested on: RARb:RXRa (NR concentration 270 nM, RXRa partner concentration 90 nM)
Outline: as §1

Sequence	PBM binding z-score [1]	PBM binding z-score [2]	PBM binding z-score [3]	PBM binding z-score [4]	PBM binding z-score [5]	PBM binding z-score [6]	PBM binding z-score [7]	PBM binding z-score [8]	PBM binding z-score [9]	PBM binding z-score [10]	PBM binding z-score [11]	PBM binding z-score [12]	PBM binding z-score [13]	PBM binding z-score [14]	PBM binding z-score [15]	PBM binding z-score [16]	PBM binding z-score [17]	PBM binding z-score [18]	PBM binding z-score [19]	PBM binding z-score [20]
TCGAGTAGGTTACCAATGGGGCATCCAGCTTTCT	-0.0343	1.12	-0.623	0.546	-1.16	1.27	0.366	1.12	1.25	1.19	3.43	2.56	-0.589	-0.544	-0.353	-0.193	-0.691	0.352	-1.07	1.03
ACAGACAGGTGATGACGGTAACTCAGGCTATCAT	-0.347	-0.186	-0.31	-0.476	-0.424	-0.121	0.839	-0.227	-0.335	-0.0238	0.226	0.0775	-0.319	-0.184	-0.306	-0.319	-0.0472	-0.196	0.273	0.237
CAAACTAGGTCACCGGAAGGTCAGAGTCCGCATG	5.32	4.74	2.63	4.09	0.598	5.96	9.65	7.46	5.57	7.33	8.5	8.94	4.78	2.92	4.96	4.71	0.703	6.14	2.03	5.31
CAAACTATGTCAAGAGGTCAAAGTCCGCTTCCCG	5.04	5.63	5.89	4.97	2.01	5.33	5.62	6.27	4.55	6	4.61	4.88	1.22	0.601	4.01	5.64	2.84	6.21	2.09	4.3
TCTAGTTGGTCCAAGGTCACACACTCGAAATGCG	3.91	3.59	1.87	3.54	0.734	4.18	4.19	5.58	4.56	5.7	2.28	3.07	1.36	0.797	3.08	4.21	1.63	4.31	1.96	3.53
CATACAGGGTCAGCTAGGCCATAGTAGGGACGGC	4.59	3.07	-0.118	2.31	0.267	4.32	3.69	2.95	1.21	1.9	0.879	2.3	0.763	0.466	1.7	2.69	0.334	3.47	0.85	4.01
CCTATTAGTTGCCCATAAGGGCAACCGAAGCTCG	0.523	0.339	0.425	0.645	0.866	0.517	0.154	0.281	-0.263	0.0446	-0.00448	0.926	0.125	1.13	0.921	0.597	0.552	0.824	1.45	1.29
CCGACAGGGGCAGAAAGGTTACCATACCATCCGG	0.56	0.716	-0.132	1.04	-0.954	1.95	1.47	1.96	0.381	1.32	-0.112	0.0354	-1.22	-0.752	1.16	1.25	0.36	1.92	0.385	1.95
CCTACTGGACCATCAGGTCATTGATATCAACGTT	1.87	1.86	2.81	2.53	1.02	2.43	1.14	1.97	0.798	1.68	2.13	2.58	0.468	0.568	2.23	2.09	1.45	2.25	1.47	1.97
CCGAGTAGGTTATGGGGCATTTAGGCAACGGTGA	0.297	0.407	0.011	0.603	-0.473	2.22	3.51	4.47	2.4	4.37	3.07	3.53	-0.425	-0.513	2.12	-0.00225	-0.192	0.292	0.0296	0.919
GCTAGCAGGCCATTTGGGTCCCTCAATGACGGGC	-0.228	-0.686	-0.879	-1.21	-1.22	-0.512	-0.133	-0.261	-0.743	-0.708	-0.0266	-0.343	-1.53	-1.41	-1.41	-0.687	-1.15	-0.731	-1.25	-0.116
ATCTCTAGGTACAAGTTCAGTGAATCCCGAGGAT	0.207	0.339	0.332	0.411	0.905	2.42	3.28	4.58	3.23	4.51	0.163	1.47	0.611	0.766	0.56	1.92	1.54	0.393	0.103	1.66
CGAACTAGGTCAGAACAGGCCAGTGAAGGATGAT	1.1	0.652	-0.282	0.231	-0.675	3.02	4.88	4.38	1.91	3.5	6.91	7.16	0.994	-0.348	1.63	0.505	-0.233	1.18	-0.387	2.97
CCTGCTAGGTCAATGGTCCGCTAAAGCAGCTCGC	2.77	2.19	-0.135	1.19	-0.102	2.6	2.12	2.94	0.46	1.87	4.03	3.49	-0.758	-0.248	0.967	0.521	-0.206	1.27	-0.566	3.68
ACTCGGAGGACAAAGCTCAGAGCTACGCCAGTGA	-0.419	-0.663	-0.768	-1.06	-0.958	-0.608	0.401	-0.00696	-0.67	-0.314	-0.219	-0.357	-0.787	-1.32	-1.15	-0.902	-0.759	-1.14	-0.639	0.77
GAGACAGGGTCAGCTAGAGGCCAGAGTATGGAAA	4.45	2.53	-0.421	2.21	-1.18	4.46	2.91	2.82	0.35	1.21	0.507	1.1	-0.524	-0.747	3.57	3.34	0.373	4.73	0.0826	4.09
ACTATCAGTTGACTTAGGGCAACCGATACGACGC	0.0979	0.0623	0.0822	-0.0416	0.543	0.113	0.908	0.0453	0.141	0.385	-0.371	0.386	0.456	0.545	0.231	-0.0461	0.241	0.465	0.08	0.877
TAGCCTAGGTCGTGGGCCAGTATACCACGCGAAC	0.0973	0.0379	-0.669	0.0173	-0.88	0.972	0.333	0.511	-0.615	-0.0658	-0.693	0.595	-0.359	-1.24	-0.437	-0.344	-0.949	0.14	-0.754	1.19
CGAACGAGGGCATGAGTTGCTAGCAAATGCCGAT	0.106	0.132	-0.624	0.0886	-1.12	1.35	1.1	1.52	0.000453	0.931	3.04	1.87	-0.188	-0.705	-0.0181	0.336	-0.327	0.293	-0.816	1.82
ATCTCTAGGTAATGTTCAGTGAAAGATCGATAGA	0.347	0.554	0.048	0.107	1.09	0.239	0.489	0.323	0.558	0.276	2.57	1.63	1.27	1.25	0.598	0.381	0.219	0.543	0.802	0.148
AGATCGAGGGCACGCTGAGTTGATAGCAGAGTAG	0.624	0.579	-0.704	0.248	-0.854	1.83	1.76	1.47	0.155	0.951	3.66	3.58	1.3	0.665	-0.311	1.31	0.0547	0.734	-0.531	2.42
ATATGTAGGTTATCGGGTAATTCAGTTTGCGCAT	0.917	1.31	1.01	1.33	0.955	3.5	5.49	5.19	2.91	4.5	7.14	7.39	1.87	2.29	2.19	1.23	1.15	1.11	1.97	1.02
AATACAGGGTCACTAGCCCAGAGTAGGTACGAAT	5.41	4.89	1.13	3.8	0.946	5.41	5.91	5.2	2.09	4.01	2.81	4.3	1.88	0.703	2.29	2.92	0.113	3.64	1.11	4.08
ACTATTAGTTGACTTAGAGCAACCGATACGACGC	-0.404	0.0474	-0.0686	0.0226	0.635	-0.306	0.964	-0.296	0.379	0.173	-0.101	0.383	1.2	1.1	0.577	-0.152	0.119	-0.00338	1.16	0.073
CCTCGGAGGACAACAGGAGGACAGAGCTGCCAGA	0.107	0.0624	-0.1	-0.555	-1.29	-0.58	0.442	-0.396	-0.625	-0.907	-0.583	-0.273	-0.847	-1.93	-0.324	-0.247	-0.0933	-0.0397	-0.0805	1.09
TGAATGAGGTTAAAGATCAGGGACCGTGGCGTCG	2.75	2.5	-0.345	1.45	0.253	4.71	5.75	6.16	5.21	6.9	1.93	3.65	0.741	0.491	1.52	1.94	-0.23	2.91	0.149	1.96
AGTCAAAGTTCATTAGGTAACGTAAGATTCAGCT	5.94	6.16	5.2	3.29	1.67	4.63	6.37	6.16	3.38	5.54	1.93	4.02	1.72	1.88	3.26	4.83	6.94	3.77	1.92	4.7
CCTAGCAGGCCAATCTGGGTCACTCAGGGCTTGA	0.175	0.973	-0.637	0.336	-1.06	2.61	1.81	2.15	-0.232	1.52	3.91	4.83	0.915	-1.07	0.808	0.386	-0.579	1.64	-0.57	1.35
GCTTCTAGATCAAGGTTAAGAAAGACTAAGCTAA	-0.054	0.652	-0.313	0.697	-0.427	1.58	0.749	1.77	0.224	1.13	0.942	0.862	-0.0506	0.106	0.0754	0.437	0.0298	0.885	-0.746	0.841
